# Sampled rows, rich in hits. Any-hit rate of the full collection: about 9.9%.
# Tau FP inhib: tau fibrillization inhibition (FP); P10636; K18 P301L tau heparin fibrillization, Alexa594 FP, 6 h; Potency, µM (doses to about 57.7 µM), for inactives: at the top dose activity, negative = inhibition, hits mostly inhibitors; 280,000 tested, 0.39% active; AID 1468; active means well fitted curve in the direction sought with a large enough effect; inconclusive means small, poorly fitted or top-dose-only effect, or another doubt; inactive means no such curve, though single readings can be large; an effect the other way counts as inactive or inconclusive; further: nearly all actives have a fitted effect of over 55% in size
# Target sequence (P10636 561-689 P618L limits assumed): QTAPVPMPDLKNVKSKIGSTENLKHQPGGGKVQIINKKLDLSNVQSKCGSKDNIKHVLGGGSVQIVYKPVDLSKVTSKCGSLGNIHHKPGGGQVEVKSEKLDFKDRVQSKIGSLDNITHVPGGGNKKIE
#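 Compound effects on tau fibrillization are measured by Alexa 594 fluorescence polarization (ex 555, em 632 nm). K18 P301L tau is used at 15 uM with 0.24 uM labeled tracer, and 20 uM heparin induces aggregation over 6 hr at 37 C.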
# JMJD2E inh: inhibitors of human JMJD2E histone demethylase. B2RXH2. JMJD2E catalytic domain, FDH-coupled NADH fluorescence (FDH is formaldehyde dehydrogenase). Potency, µM (titrated, usually from 57.1 µM), for inactives: top-dose activity change, negative = inhibition, actives largely listed as inhibitors. 230,000 tested, 1.6% active. AID 2147;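 further: 0% = wells with enzyme and -100% = buffer wells without enzyme; nearly all actives have a fitted effect of over 50% in size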
# Target sequence (B2RXH2 1-337 limits assumed): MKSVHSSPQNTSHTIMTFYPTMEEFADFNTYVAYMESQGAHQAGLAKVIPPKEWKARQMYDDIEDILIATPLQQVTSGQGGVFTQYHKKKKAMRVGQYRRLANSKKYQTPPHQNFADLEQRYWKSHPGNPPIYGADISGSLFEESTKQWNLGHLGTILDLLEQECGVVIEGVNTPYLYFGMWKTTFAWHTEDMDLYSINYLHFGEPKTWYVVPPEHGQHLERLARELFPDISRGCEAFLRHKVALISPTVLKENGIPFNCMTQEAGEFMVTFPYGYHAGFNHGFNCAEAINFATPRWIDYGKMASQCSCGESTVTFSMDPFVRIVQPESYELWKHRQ
# HPGD inh: inhibitors of human 15-hydroxyprostaglandin dehydrogenase (HPGD) | purified HPGD, NADH fluorescence kinetic, PGE2 substrate | Potency, µM, inactives show at the highest dose activity change, negative = inhibition, usual class: inhibitors | 150,000 tested, 4.3% active | AID 894
# Target sequence (P15428 whole entry, looked up): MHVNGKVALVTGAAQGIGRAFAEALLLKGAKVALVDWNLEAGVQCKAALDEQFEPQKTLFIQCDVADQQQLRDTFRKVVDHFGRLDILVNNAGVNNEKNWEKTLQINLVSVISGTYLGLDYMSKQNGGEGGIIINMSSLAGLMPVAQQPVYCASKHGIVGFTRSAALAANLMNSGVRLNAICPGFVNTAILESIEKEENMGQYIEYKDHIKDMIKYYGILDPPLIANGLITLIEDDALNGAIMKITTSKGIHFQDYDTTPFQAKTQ
#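 NADH formation kinetics: reaction with 30 uM PGE2 and 1 mM NAD+ (final), 20 nM enzyme, Tris-HCl pH 8 with Tween 20, after 15 min compound preincubation at room temperature. Fluorescence change, last versus first of five reads.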
# Tau ThT inhib: tau fibrillization inhibition (ThT binding). P10636. recombinant tau K18 P301L, heparin-induced fibrillization, ThT fluorescence. Potency, µM (titrated, usually from 57.4 µM), for inactives: top-dose activity, negative = inhibition, most hits filed as inhibitors. 270,000 tested, 2.1% active. AID 1460; active means well fitted curve in the direction sought with a large enough effect; inconclusive means small, poorly fitted or top-dose-only effect, or another doubt; inactive means no such curve, though single readings can be large; an effect the other way counts as inactive or inconclusive; further: nearly all actives have a fitted effect of over 55% in size
#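 In this qHTS, human K18 P301L tau is incubated with compound and heparin for 6 hr at 37 C, and Thioflavin T fluorescence then reports fibril load.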
# Tau fluor counter: counter-screen for tau fibril formation inhibitors. 280,000 tested, 0.93% active. AID 1463. Potency, µM (highest dose often 57.7 µM), for the others: top-dose activity change, negative = decrease. tau K18 P301L (four-repeat tau fragment) Alexa594 fluorescence, heparin fibrillization; active means well fitted curve in the direction sought with a large enough effect; inconclusive means small, poorly fitted or top-dose-only effect, or another doubt; inactive means no such curve, though single readings can be large; an effect the other way counts as inactive or inconclusive; further: nearly all actives have a fitted effect of over 55% in size
#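 Human K18 P301L tau (15 uM unlabeled plus 0.24 uM Alexa 594-labeled, final) in 100 mM sodium acetate pH 7 was mixed with compound and 20 uM heparin and incubated 6 hr at 37 C.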
# ALDH1A1 block: ALDH1A1 (human) enzyme inhibition. Potency, µM (series often up to 75.3 µM), without a hit: top-dose activity, negative = inhibition, actives largely listed as inhibitors. Purified ALDH1A1, NADH fluorescence, propionaldehyde substrate. 220,000 tested, 7.3% active;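 further: plate controls were no enzyme wells and a reference inhibitor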
# Starred values were filed as active, the others as inactive; ? = inconclusive; / = not tested or not shown; ! = not active in a repeat; [ ] = remark or other dose. Unless noted, the call rests on the fitted dose curve; in most records, active means well fitted inhibition curve with a large enough effect (not every such curve was filed as active); inconclusive means small, poorly fitted or top-dose-only effect, or another doubt; inactive means no such curve, though single readings can be large or run the other way. Unless noted, on the % scale 0 is the no-effect control and ±100 the full control effect; potency means the concentration at half of the fitted maximal effect.
SMILES,Tau FP inhib,JMJD2E inh,HPGD inh,Tau ThT inhib,Tau fluor counter,ALDH1A1 block
COCCNC(=S)Nc1cccc2cnccc12,-3.6%,-11.9%,/,-10.7%,-2.2%,-14.4%
COc1cccc(-c2cc(NCc3ccccc3OC)ncn2)c1,/,/,/,/,/,9.0%
CCCCCCNC(=O)Nc1ccc(S(=O)(=O)Nc2ccc(CCNC[C@H](O)COc3ccc(O)cc3)cc2)cc1,?,?,-19.5%,?,12.6µM*[quencher],-3.5%
Cc1cc2c([nH]c3ccccc32)c2c1OC(C)(C)C=C2,9.7%,-1.5%,/,?,14.1µM*[quencher],/
Cc1ccc(C(=O)N2CCN(C(=O)c3ccco3)CC2)cc1NC(=O)c1ccco1,-3.5%,1.7%,/,-5.6%,-1.5%,?
CS(=O)(=O)NCC(c1ccco1)N1CCN(c2ccc(F)cc2)CC1 (centres undefined),-4.8%,-10.6%,/,-3.0%,-8.3%,-9.1%
COC(=O)c1c(SCC(=O)Nc2cc(F)ccc2F)[nH]c2ccc(C)cc2c1=O,-2.7%,/,/,7.08µM*,?,/
O=C(Nc1nc2ccccc2s1)c1ccc(N2CCCCC2)c([N+](=O)[O-])c1,-13.9%,-1.0%,-6.3%,4.47µM*,?,11.2µM*
Oc1ccc(-c2nc3ccc4ccccc4c3c3c2CCC3)cc1O,?,25.1µM*,-8.3%,?,?,0.1%
CCOC(=O)c1c(NC(=O)c2cc(Cl)ccc2Cl)sc2c1CCCC2,0.4%,/,/,-16.4%,-19.9%,/
Cc1ccc(S(=O)(=O)/N=C/c2ccc(N(C)C)cc2)cc1,-6.5%,-20.3%,-17.3%,0.1%,-3.5%,12.6µM*
Cc1cc(-c2ccc(Cl)cc2Cl)c(C#N)c(=O)[nH]1,7.3%,?,/,/,-2.5%,/
COc1ccc(N=C2CCCN2CC(N)=O)cc1,4.5%,8.2%,2.2%,-12.8%,-8.1%,-2.1%
Cc1c(C=O)c(=O)n(-c2ccccc2)n1-c1ccccc1,-1.8%,-6.3%,-2.3%,-4.8%,-4.4%,?
O=C(NCc1ccc(N2CCCC2=O)cc1)NC1CCCCC1,?,-2.3%,22.4µM*,-3.8%,0.8%,6.2%
CCCCNC(=O)CCC(=O)Nc1ccc2nc(N3CCC(C)CC3)cc(C)c2c1,16.2%,?,/,-17.2%,-24.0%,?
CC(C)(C)c1ccc(S(=O)(=O)Nc2ccc3c(c2)COC3=O)cc1,-9.1%,8.8%,/,0.1%,-16.4%,4.47µM*
Clc1ccc(Cc2nn3c(Cn4nnc5ccccc54)nnc3s2)cc1,0.5%,3.6%,22.4µM*,-22.5%,-16.7%,22.4µM*
CCn1c(C)c(C(C)=O)c(N2CCN(c3ccc(OC)cc3)CC2)nc1=S,?,-15.0%,/,28.2µM*,-28.1%,25.1µM*
CC(C)CNC(=O)c1ccccc1NC(=O)c1ccc(CSc2ccccc2)cc1,?,?,?,13.5%,-23.1%,4.0%
COC(=O)c1ccccc1NC(=O)CSc1c2c(nc3ccc(Cl)cc13)CCCC2,-5.9%,/,/,?,-20.9%,/
CCC1CN(C(=O)N2CCC(C(=O)N3CCN(c4cccc(C)c4C)CC3)CC2)c2ccccc2O1 (centres undefined),7.0%,/,/,-18.1%,5.01µM*[quencher],/
OCCC1CN(Cc2ccon2)CCN1CCc1ccccc1 (centres undefined),-13.0%,1.7%,/,-10.0%,-1.7%,-1.5%
CCN(CC)c1ccc(CN(C(=O)c2cc(OC)c(OC)c(OC)c2)C2CCS(=O)(=O)C2)cc1 (centres undefined),6.9%,-1.1%,-18.2%,-9.0%,-5.4%,7.0%
CC1CC(C)CN(CCOCCSc2ccc(Cl)cc2)C1 (centres undefined),-3.9%,-1.2%,/,8.7%,1.2%,-0.3%
SMILES,Tau FP inhib,JMJD2E inh,HPGD inh,Tau ThT inhib,Tau fluor counter,ALDH1A1 block
CCOC(=O)c1c(NC(=O)COC(=O)Cn2cnc3ccccc32)sc(C)c1C,-4.9%,-15.5%,-5.0%,-12.7%,-9.9%,?
CCN(CC)S(=O)(=O)c1ccc(N2CCOCC2)c(NC(=O)Cc2ccccc2F)c1,-3.4%,4.7%,-5.9%,-5.1%,-14.6%,?
COc1ccc(CN2C=C3C(=O)C(C)(OC(=O)CCc4ccccc4)C(=O)C=C3C=C2c2ccc(C#N)cc2)cc1 (centres undefined),1.9%[11.6 µM],?,-9.6%,?,-8.9%[11.6 µM],3.55µM*
Cc1c(Br)ccc(NC(=O)CCN2C(=O)C3C4CCC(C4)C3C2=O)c1C (centres undefined),-4.2%,-6.9%,2.6%,1.7%,-3.9%,31.6µM*
O=C1C2C3C=CC(C2C(=O)N1c1cccc(O)c1)C1C2C(=O)N(c4cccc(O)c4)C(=O)C2C31 (centres undefined),4.1%,-0.8%,/,-11.0%,-11.6%,1.41µM*
COc1ccc(NC(=O)CSc2nnc(N)s2)cc1,2.1%,5.4%,-12.6%,1.4%,-4.2%,?
CCC1CN(C(=O)N2CCC(C(=O)N3CCN(c4ccc(F)cc4)CC3)CC2)c2ccccc2O1 (centres undefined),-1.8%,/,/,9.6%,2.51µM*[quencher],/
CCOC(=O)c1cccc(NC(=O)CSc2nnnn2C)c1,-8.5%,3.5%,-0.3%,-8.0%,-4.5%,10.9%
CN1CCc2cccc3c2[C@H]1Cc1ccc(O)c(O)c1-3,20µM*!,?,?,17.8µM*,22.4µM*[quencher],?
O=C(CSCc1cc(=O)c2ccccc2[nH]1)Nc1cccc(C(F)(F)F)c1,0.1%,/,/,-0.8%,-3.5%,/
C/C(O)=c1/cnc2nc3ccccc3n2c1=O,4.9%,?,/,-2.8%,-4.6%,?
COc1cc2cc3c4c(cc(OC)c(OC)c4c2cc1OC)CCN3C,?,?,?,10µM*,12.6µM*[quencher],?
COc1ccc(C2C(C(=O)N3CCCCC3)c3ccccc3C(=O)N2C)cc1 (centres undefined),-11.7%,-26.3%,/,-11.0%,-28.5%,14.1µM*
O=C(NC(=S)Nc1ccc(N2CCOCC2)cc1)c1ccco1,-1.2%,10.3%,22.4µM*,?,-11.4%,?
CCOC(=O)Cc1csc(NC(=O)CCS(=O)(=O)Cc2ccccc2)n1,-0.6%,1.4%,-3.9%,11.4%,3.0%,20µM*
Cc1ccc(NC(=O)CCn2cnc3onc(-c4ccc(F)cc4)c3c2=O)c(Br)c1,?,/,/,-0.2%,-29.3%,/
Cn1cccc1C(=O)N1CCC2(CCCN(c3ccccc3)C2)CC1,/,/,-13.5%,/,/,?
CCn1c(SCC(=O)c2ccc3c(c2)OCCO3)nnc1-c1ccco1,-1.2%,-0.5%,?,-14.5%,0.0%,?
COc1ccccc1CNC(=S)Nc1ccc2nc(N3CCN(C)CC3)cc(C)c2c1,?,?,/,?,20µM*[quencher],-18.2%
Cn1ncc(Cl)c1C(=O)NC(=S)Nc1sc2c(c1C#N)CCCCC2,-8.1%,12.1%,25.1µM*,?,-21.1%,?
CCN(C(=O)c1coc(=O)c2ccccc12)c1ccccc1C,-10.2%,/,/,0.2%,-11.7%,/
CC(/C=C/c1ccco1)=N\NC(=O)c1cccnc1,?,?,-28.5%,28.2µM*,-25.9%,7.94µM*
CC(C)(C)C1CCC(=NNS(=O)(=O)c2ccc(Br)cc2)CC1 (centres undefined),-5.8%,1.7%,-5.5%,-10.1%,-10.6%,1.41µM*
COc1cc(/C=N/Nc2nc3ccccc3[nH]2)cc(OC)c1O,?,?,/,11.2µM*,15.8µM*[quencher],0.6%
